Among the data in PubChem BioAssay (Tox21) are outcome, Potency and activity change, positive = activation values, retold here.

A short description of test [1]: qHTS assay to identify small molecule agonists of H2AX (AID 1224845; active = well fitted activation curve with a large enough effect in the signal ratio in the repeat runs, not every such curve was filed as active; the % refers to the signal ratio). In short, it runs like this:
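Wild-type CHO-K1 cells plated overnight, then exposed 3 hr at 37C to compounds at 15 concentrations (0.76% DMSO). Lysed, then HTRF anti-pH2AX(S139)-cryptate/anti-H2AX-d2 detection after 24 hr at room temperature; emissions 665 and 620 nm.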

Test [2] can be described thus: qHTS assay to identify small molecule agonists of the hypoxia (HIF-1) signaling pathway (AID 1224846; active = well fitted activation curve with a large enough effect in the signal ratio in the repeat runs, not every such curve was filed as active; the % refers to the signal ratio; also: potency is read from the fitted curve at half-maximal effect). In outline:
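A low-serum medium (0.5% dialyzed FBS) holding 2,000 HRE-bla ME-180 cells per well is preincubated for 5 hrs, dosed with compounds by pintool, and kept a further 17 hrs at 37C, 5% CO2 before CCF4-AM FRET detection of beta-lactamase.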

A short description of test [3]: qHTS assay to identify small molecule agonists of H2AX - cell viability counter screen (AID 1224847; calls by dose curve; also: nearly all actives have a fitted effect of over 30% in size; also: potency is read from the fitted curve at half-maximal effect). In short, it runs like this:
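Viability of CHO-K1 (wild type) cells after 3 hr compound exposure was measured by CellTiter-Glo luminescence.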

Test [4] is described as follows: qHTS assay to identify small molecule antagonists of the estrogen related receptor (ERR) signaling pathway from Tox21 library (AID 1224848). Also: nearly all actives have a fitted effect of over 50% in size. Also: potency is read from the fitted curve at half-maximal effect. In short, it runs like this:
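Screening used an ERR reporter line supplied by NTP, exposed for 18 h at 37 C to library compounds delivered in DMSO. Signal was luciferase luminescence developed with ONE-Glo at room temperature for 30 min.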

Test [5] can be described thus: qHTS assay to identify small molecule agonists of the estrogen related receptor (ERR) signaling pathway from Tox21 library (AID 1224849; calls by dose curve; also: nearly all actives have a fitted effect of over 15% in size). The following applies: ERR reporter cell line, ONE-Glo luciferase, 18 h. In outline:
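Screening used an NTP-provided ERR luciferase cell line. Compounds in DMSO were added 6 h after seeding and left 18 h at 37 C before a 30 min ONE-Glo step and luminescence reading.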

Test [6] is described as follows: qHTS RealTime-Glo MT Cell Viability Assay in HepG2 cells - 24 hour (AID 1224867). Also: nearly all actives have a fitted effect of over 50% in size. Also: potency is read from the fitted curve at half-maximal effect. In short, it runs like this:
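qHTS, HepG2, 600 cells/well, RealTime-Glo (NanoLuc + prosubstrate) added with cells; 5 h preincubation; DMSO compound addition; 37 C; luminescence at 0/8/16/24/32/40 h.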

The nature of test [7]: qHTS RealTime-Glo MT Cell Viability Assay in HEK293 cells - 32 hour (AID 1224868). Also: nearly all actives have a fitted effect of over 50% in size. Also: potency is read from the fitted curve at half-maximal effect. In outline:
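Assay medium contained NanoLuc luciferase plus cell-permeant prosubstrate, added with HEK293 cells at 600 cells/well. After 5 h at 37 C/5% CO2 compounds were added; plates stayed at 37 C for 40 h with serial luminescence reads.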

Test [8] can be described thus: A CellTox Green Cytotoxicity Assay to monitor cytotoxicity in HEK293 cells - 0 hour (AID 1224869). Also: nearly all actives have a fitted effect of over 50% in size. Also: potency is read from the fitted curve at half-maximal effect. In outline: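 Fluorescence intensity, read at 0, 8, 16, 24, 32 and 40 h of compound treatment, reflected dye binding to DNA of dead HEK293 cells; compounds (23 nL, DMSO) were added 5 h after plating cells with reagent.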
Test [9] is described as follows: qHTS assay to identify small molecule agonists of the hypoxia (HIF-1) signaling pathway - cell viability counter screen (AID 1224844; calls by dose curve; also: nearly all actives have a fitted effect of over 50% in size; also: potency is read from the fitted curve at half-maximal effect). In outline: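 Cells (HRE-bla ME-180, 2,000 per well) sat 5 hrs at 37C, got compound for 17 hrs, were read for CCF4-AM FRET, and were finally lysed with CellTiter-Glo for a 30 min room-temperature luminescence read.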
Test [10] can be described thus: qHTS RealTime-Glo MT Cell Viability Assay in HepG2 cells - 40 hour (AID 1224870). Also: nearly all actives have a fitted effect of over 50% in size. Also: potency is read from the fitted curve at half-maximal effect. In short, it runs like this:
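HepG2 cells mixed with RealTime-Glo MT reagents (NanoLuc plus cell-permeant prosubstrate) were seeded at 600 cells/well, incubated 5 h at 37 C/5% CO2, then pinned with compounds in DMSO; nonlytic luminescence tracked viability during 40 h treatment.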

Values joined by “and” are separate entries in the source; they are usually repeats but may differ in a detail not shown here. Equal values may be shown once. Inconclusive results are not listed. More than one record can exist for a structure, and the calls need not agree. Active and inactive are the calls of the source. Unless noted, calls follow the shape of the dose curve; as a rule, active = well fitted curve in the direction sought with a large enough effect in the repeat runs; inconclusive = weak or mixed curves; inactive = no such curve, though single readings can be large; an effect the other way counts as inactive or inconclusive.
% is scaled to controls: 0 for no effect and ±100 for the full control effect.

With `S=C(NC1CCCCC1)NC1CCCCC1`, in test [1], the result was inactive. The Potency entry in test [2], in test [3], in test [6] and in [8] was “inactive” each time. The Potency was 15.1 µM (active) and inactive in [4]; 15.2 µM (active) and 21.9 µM (active) in [7]. The activity change, positive = activation in test [5] (at 92.4 µM (top of the series)) is -59.4% (inactive) and -64.8% (inactive).

Turning to `Nc1ncnc2nc[nH]c12`, the Potency result in test [9], in test [4], in test [6], in test [7], in [8] and in test [10] was “inactive” in each case. In addition, the call in test [1] was inactive. For the same compound, in test [5] (at 92.4 µM (top of the series)), the activity change, positive = activation is 111% (active).

`C[C@]12CCC(=O)C=C1CC[C@@H]1[C@@H]2C(=O)C[C@@]2(C)[C@H]1CC[C@]2(O)C(=O)CO`: the Potency result in [9], in test [3], in [6], in test [7], in test [8] and in test [10] was “inactive” each time. Moreover, the call in [1] was inactive.

Consider `CNCCCC12CCC(c3ccccc31)c1ccccc12`, for which the Potency entry in test [9] and in [8] was “inactive” in each case. The Potency in [3] is 113 µM (active); in test [6] it was 49 µM (active) and 23.9 µM (active); in [7], 49 µM (active) and 23.9 µM (active); in test [10], 38.9 µM (active) and 26.8 µM (active).

On to `CC(=O)Oc1ccccc1C(=O)Nc1ncc([N+](=O)[O-])s1`, for which the Potency entry in test [9], in test [6] and in test [8] was “inactive” throughout. In test [1], the result was inactive. In addition, the Potency in test [3] was 9.16 µM (active) and 24.7 µM (active).

In the case of `Nc1ccc(Nc2ccccc2)cc1`, the Potency entry in test [9], in test [2], in [6], in test [8] and in [10] was “inactive” throughout. Further, the Potency in [3] is 89.8 µM (active) and 50.5 µM (active); in test [7], 48.5 µM (active).

Turning to `Cc1cc2nc3c(=O)[nH]c(=O)nc-3n(C[C@H](O)[C@H](O)[C@H](O)CO)c2cc1C`, the Potency entry in [9], in test [3], in [6] and in test [7] was “inactive” throughout. The compound was called inactive in [1]. Also, in [8], the Potency was 43.2 µM (active) and 40.5 µM (active) and 11.7 µM (active).

Turning to `CN(C)CCC=C1c2ccccc2CCc2ccccc21`, the Potency in [9] is 38.9 µM (active); in [3] it was 113 µM (active) and inactive; in [6], “inactive and 43.6 µM (active)”. Further, the compound was called inactive in [1]. Further, in test [8], the Potency result is “inactive”.

Consider `Nc1ccccc1N`, for which the Potency is 43.6 µM (active) in [9] and 50.1 µM (active) in [8]. Moreover, the Potency result in [2], in test [3], in [6], in test [7] and in [10] was “inactive” each time.

With `c1cc(N(CC2CO2)CC2CO2)ccc1OCC1CO1` (stereo not given), the Potency result in test [3], in test [6] and in test [8] was “inactive” in each case. Further, the Potency in [4] is 61.2 µM (active) and 54.5 µM (active); in [7], 24.6 µM (active) and 21.9 µM (active). In addition, in [5] (at 92.4 µM (top of the series)), the activity change, positive = activation was -51.1% (inactive) and -59.2% (inactive).

For `CCCc1c(OCCCCc2nn[nH]n2)ccc(C(C)=O)c1O`, the Potency result in test [9], in test [3], in test [6], in test [7], in [8] and in [10] was “inactive” each time. Also, in test [1], the compound was classed as inactive.

With `Nc1ccc(S(=O)(=O)Nc2cnc3ccccc3n2)cc1`, the Potency entry in test [9], in test [3], in test [6], in test [7] and in test [8] was “inactive” throughout. In addition, the compound was called inactive in test [1].

With `CC(C)=CCC/C(C)=C\CO`, the Potency entry in test [9], in test [3], in test [6], in [7] and in [8] was “inactive” in each case. For the same compound, the compound was called inactive in test [1].

As to `Nc1ncn([C@@H]2O[C@H](CO)[C@@H](O)[C@H]2O)c(=O)n1`, the Potency in test [9] was 13.8 µM (active); in test [4], 864 nM (active) and 1.19 µM (active). Besides, in test [1], the compound was classed as inactive. In addition, the Potency result in [3], in test [6], in test [7], in test [8] and in test [10] was “inactive” in each case. Moreover, the activity change, positive = activation in test [5] (at 42.5 µM (top of the series)) was -50.1% (inactive); in test [5] (at 92.4 µM (top of the series)), -55.9% (inactive).

Turning to `Oc1ccc(O)cc1`, the Potency result in [9], in test [6] and in test [8] was “inactive” each time.

For the compound `O=[N+]([O-])c1ccc2c(c1)Cc1ccccc1-2`, the Potency entry in [9], in test [2], in test [3], in test [4], in test [6] and in [7] was “inactive” throughout. Besides, the Potency entry in test [8] and in test [10] was “inactive” in each case. Further, in test [5] (at 92.4 µM (top of the series)), the activity change, positive = activation was 1.03% (inactive) and -0.93% (inactive).

In the case of `Cc1cccc(N(C)C(=S)Oc2ccc3ccccc3c2)c1`, the Potency entry in test [9], in test [6], in test [7], in test [8] and in [10] was “inactive” throughout. Moreover, the result in test [1] was inactive.

As to `Cc1[nH]c(=O)c(C#N)cc1-c1ccncc1`, the Potency entry in test [9], in [3], in test [6], in test [7], in test [8] and in test [10] was “inactive” in each case. The compound was called inactive in [1].

Take `CC(CCC(=O)O)(c1ccc(O)cc1)c1ccc(O)cc1`: the Potency entry in test [9], in test [3], in test [4], in [6], in test [7] and in [8] was “inactive” throughout. For the same compound, in [1], the result was inactive. Moreover, in [5] (at 92.4 µM (top of the series)), the activity change, positive = activation was 1.54% (inactive) and 1.03% (inactive).

For the compound `O=C(O)c1ccccc1Nc1cccc(C(F)(F)F)c1`, the Potency entry in [9], in test [3], in test [6], in test [7] and in test [8] was “inactive” each time. Moreover, in [1], the compound was called inactive.

Consider `CC(C)(C)NC(=O)[C@H]1CC[C@H]2[C@@H]3CC[C@H]4NC(=O)C=C[C@]4(C)[C@H]3CC[C@]12C`, for which the Potency result in test [9], in test [3], in test [6], in [7], in test [8] and in test [10] was “inactive” throughout. For the same compound, the compound was called inactive in [1].

With `O=C(Nc1ccc([N+](=O)[O-])cc1Cl)c1cc(Cl)ccc1O`, the outcome in test [1] was inactive. The Potency in test [3] was 2.84 µM (active); in test [7] it was 3.47 µM (active) and 928 nM (active). The Potency entry in test [6] and in test [8] was “inactive” each time.

As to `O=C(c1ccc(OCCN2CCCCC2)cc1)c1c(-c2ccc(O)cc2)sc2cc(O)ccc12`, the Potency in test [9] was 43.7 µM (active) and 49 µM (active) and inactive; in test [3], 113 µM (active) and inactive; in test [6], 54.9 µM (active) and inactive; in test [7], 19.5 µM (active) and 23.9 µM (active); in test [10], 54.9 µM (active) and inactive. Further, in test [1], the compound was called inactive. The Potency result in test [8] was “inactive”.

In the case of `CC(=O)O[C@]1(C(C)=O)CC[C@H]2[C@@H]3C=C(Cl)C4=CC(=O)[C@@H]5C[C@@H]5[C@]4(C)[C@H]3CC[C@@]21C`, the Potency entry in [9] and in [8] was “inactive” each time. For the same compound, in [1], the call was inactive. In addition, the Potency in test [7] was 24.5 µM (active) and inactive.

For `COc1cccc2c1C(=O)c1c(O)c3c(c(O)c1C2=O)C[C@@](O)(C(=O)CO)C[C@@H]3O[C@H]1C[C@H](N)[C@H](O)[C@H](C)O1`, the Potency in test [9] was 5.49 µM (active) and 10.7 µM (active); in test [6] it was “inactive and 1.69 µM (active)”; in test [7], 123 nM (active) and 213 nM (active). Moreover, the Potency result in test [3], in [4] and in [8] was “inactive” each time. In test [5] (at 42.5 µM (top of the series)), the activity change, positive = activation was -2.08% (inactive) and 0.0204% (inactive).

Take `CN(C)CCN(Cc1cccs1)c1ccccn1`: the Potency entry in [9], in test [3], in [6], in test [7], in [8] and in test [10] was “inactive” throughout. Moreover, the result in test [1] was inactive.

On to `CC(C)OC(=O)C(C)(C)Oc1ccc(C(=O)c2ccc(Cl)cc2)cc1`, for which the Potency result in test [9], in test [6] and in test [8] was “inactive” in each case. For the same compound, in test [1], the result was inactive. The Potency is 50.5 µM (active) in test [3]; 21.9 µM (active) and 10.7 µM (active) in test [7].

As for `CN(C)c1nc(N(C)C)nc(N(C)C)n1`, the Potency result in test [9], in test [3], in [6], in [7], in [8] and in test [10] was “inactive” each time. Besides, the result in test [1] was inactive.

With `c1ccc2c(c1)c1cccc3ccc4cccc2c4c31`, the Potency entry in test [9], in test [3], in [6], in test [8] and in test [10] was “inactive” each time. Also, the Potency is 43.4 µM (active) and inactive in test [2]; “inactive and 17.4 µM (active)” in test [7].
